Data taken from PubChem BioAssay AID602449 (Sanford-Burnham Center for Chemical Genomics, 2012).
Several values for one entry are separate records, joined by “and”; a condition that tells them apart may be missing. Equal entries are not always repeated. Screen size: about 360,000 compounds; about 5,000 (1.4%) were called active. The sample holds actives, similar compounds and a random draw of the others, so the mix is not that of the screen.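 Rule for the calls: active = inhibition of 50% or more, scaled per plate between neutral and stimulator controls; inactive = the rest.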 The source holds several records for some structures; these can differ, active in one and inactive in another.

Assay: mitochondrial permeability transition pore inhibitors, primary screen, biochemical, isolated mouse mitochondria, absorbance (AID 602449);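 note: 0% = DMSO wells given calcium and 100% = 1 mM EGTA wells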
Details: Ca2+ swelling absorbance, 30 min, at 10 µM, stronger effect = higher value

Row | SMILES | inhibition
1 | Cc1ccc(C)c(S(=O)(=O)N2CCN(CC(=O)Nc3ccc([N+](=O)[O-])cc3)CC2)c1 | 7.1% (inactive)
2 | COc1ccc(S(=O)(=O)NCCOc2ccccc2)cc1F | 0.7% (inactive)
3 | CCCS(=O)(=O)NC(=O)C1(C)CCCN(C(=O)c2ccnc(Cl)c2)C1 (configuration not stated) | -0.3% (inactive)
4 | O=C(Cc1cccc2ccccc12)NNC(=O)Nc1ccc(Cl)cc1 | 72.6% (active)
5 | Cc1nnc(SC(C(=O)c2ccccc2)c2ccccc2)[nH]c1=O (configuration not stated) | 1.4% (inactive)
6 | CCCCNC(=O)CSc1nc2ccc(NC(=O)CSc3nnc(N)s3)cc2s1 | 15.3% (inactive)
7 | COc1cc(/C=N/N=C(\N)c2nonc2N)cc(OC)c1OC | -1.6% (inactive)
8 | O=S(=O)(NC(=S)Nc1ccccc1)c1ccc(F)cc1 | -0.7% (inactive)
9 | CCC(C)NC(=O)c1nn(C)c(=O)c2ccccc12 (configuration not stated) | -0.2% (inactive)
10 | CCN1/C(=C\c2ccc3ccccc3[n+]2CC)Sc2cc(C)ccc21 | 101% (active)
11 | N/C(=N\S(=O)(=O)c1cc(C(F)(F)F)cc(C(F)(F)F)c1)c1cccs1 | 35.4% (inactive)
12 | CCCOC(=O)CC1C(=O)NCCN1Cc1ccc(F)cc1 (configuration not stated) | 0.6% (inactive)
13 | C=CCN(N=Nc1cccc([N+](=O)[O-])c1)c1cccc([N+](=O)[O-])c1 | 2.6% (inactive)
14 | CCc1oc(-c2ccc(OC)cc2)c(C(=O)OCCCCCO)c1C(C)OCCO (configuration not stated) | 0.2% (inactive)
15 | COc1ccc(S(=O)(=O)Nc2ccc3oc(C)c(C(C)=O)c3c2)cc1 | 93.4% (active)
16 | O=C(NC1CCN(Cc2ccccc2)CC1)c1ccc(Oc2cc(Cl)cc(Cl)c2)o1 | 10.6% (inactive)
17 | Nc1nc(SCC(=O)Nc2ccc(Cl)cc2C(F)(F)F)n[nH]1 | 0.2% (inactive)
18 | Cn1cnc(S(=O)(=O)N2C[C@@H](O)COC[C@@H]3O[C@H](CC(=O)NC4CCC4)CC[C@H]32)c1 | -0.5% (inactive)
19 | CC1CCCCC12NC(=O)N(CC(=O)OCc1c(F)cccc1Cl)C2=O (configuration not stated) | 1.5% (inactive)
20 | Cn1c(=O)c2cc(NC(=O)NCCc3cccs3)ccc2n1Cc1cccc(C(F)(F)F)c1 | 3.3% (inactive)
21 | COc1ccccc1C(=O)Nc1ccc(Nc2ccccc2)cc1 | 0.9% (inactive)
22 | O=C(NCCc1ccccc1)C1CC1 | -0.4% (inactive)
23 | Clc1ccc(-c2cc(C3CCNCC3)[nH]n2)c(Cl)c1 | 76.8% (active)
24 | COc1cc(NC(=O)c2cncc(-c3ccc(C#N)cc3)c2)cc(C(=O)Nc2cccc(C(F)(F)F)c2)c1 | 93.8% (active) and 48.4% (inactive)

Row | SMILES | inhibition
25 | CCOC(=O)N1CCC(Nc2c(NCCCN3CCN(c4ccc(OC)cc4)CC3)c(=O)c2=O)CC1 | 2.4% (inactive)
26 | COc1cc(C)ccc1OCC(=O)OCC(=O)c1ccc[nH]1 | 0.5% (inactive)
27 | CN(C)Cc1ccccc1C1(O)c2ccccc2CSc2ccccc21 (configuration not stated) | 52.8% (active)
28 | O=C(NC(=S)NC1CCS(=O)(=O)C1)c1cccc([N+](=O)[O-])c1 (configuration not stated) | -0.7% (inactive)
29 | O=C(c1ccc2c(c1)OCCO2)C1CCN(S(=O)(=O)c2cccc(F)c2)CC1 | -4.7% (inactive)
30 | N=c1n(Cc2ccc(Cl)cc2)c2ccccc2n1CC(O)c1ccco1 (configuration not stated) | 83.7% (active)
31 | O=C(c1ccc(-c2ccccc2)cc1)C1CCCN(C(=O)c2cncs2)C1 (configuration not stated) | -1.8% (inactive)
32 | O=C1CSc2ccc(S(=O)(=O)NCc3ccccc3)cc2N1 | -1.3% (inactive)
33 | O=S(=O)(NCC1OCCc2ccccc21)c1ccccc1 (configuration not stated) | 4.3% (inactive)
34 | Fc1ccc2[nH]c3c(N4CCSCC4)ncnc3c2c1 | 80.7% (active)
35 | CCc1nccn1S(=O)(=O)c1cccc([N+](=O)[O-])c1 | 0.1% (inactive)
36 | COc1ccc(NC(=O)c2cccc(Cl)c2)c[n+]1[O-] | 1.1% (inactive)
37 | COCCNC(=O)CSc1nc2sccc2c(=O)n1-c1ccccc1 | 0% (inactive)
38 | C/C(=N/NC(=O)C1COc2ccccc2O1)c1ccco1 (configuration not stated) | 0.4% (inactive)
39 | O=C1NCCn2nc3ccccc3c21 | 2.9% (inactive)
40 | CC(=O)NS(=O)(=O)c1ccc2c(c1)Cc1cc(S(=O)(=O)NC(C)=O)ccc1-2 | 0.4% (inactive)
41 | Cc1[nH]c2ccccc2c1-c1ccc(Cl)nn1 | -1% (inactive)
42 | Cc1cccc(COc2ccccc2/C=N/Nc2ccc([N+](=O)[O-])cc2)c1 | 69.1% (active)
43 | Cc1ccc(C(=O)NCC(=O)NCc2cc(=O)n(C)c(=O)n2C)cc1 | -1.3% (inactive)
44 | O=C(NNC(=S)NCc1ccccc1)c1ccc(OC(F)F)cc1 | -1.2% (inactive)
45 | N#Cc1c(-c2ccccc2)nc(SCc2cccc(C(F)(F)F)c2)[nH]c1=O | 49.1% (inactive)
46 | O=C(c1ccncc1)N1CCN(S(=O)(=O)c2cccc([N+](=O)[O-])c2)CC1 | -0.5% (inactive)
47 | Cn1nnnc1SCC(=O)Nc1cccc(S(=O)(=O)N2CCCCC2)c1 | -0.1% (inactive)
